The values below come from PubChem BioAssay (NCATS).

Records with an inconclusive call do not appear. A call without a number means that no potency is given here. Active and inactive are the calls of the source. The call rests on the fitted dose curve; in most records, active means well fitted inhibition curve with a large enough effect; inconclusive means small, poorly fitted or top-dose-only effect; inactive means flat fitted curve, though single readings scatter.

Calcium and integrin-binding protein 1 (Homo sapiens), sequence (Q99828 whole entry, looked up): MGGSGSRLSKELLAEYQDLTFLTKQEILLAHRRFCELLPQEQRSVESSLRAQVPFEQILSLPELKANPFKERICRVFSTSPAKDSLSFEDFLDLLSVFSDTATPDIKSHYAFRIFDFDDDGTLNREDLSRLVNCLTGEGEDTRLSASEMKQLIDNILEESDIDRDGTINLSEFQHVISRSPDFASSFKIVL

This experiment concerns the target Calcium and integrin-binding protein 1 (Homo sapiens) (UniProt Q99828). Nature of the experiment: Primary qHTS for Identification of Calcium Integrin Binding Protein 1 (CIB1) Competitor (AID 1508620).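 Further: GST tagged CIB1 binding a fluorescein labelled alphaIIb integrin peptide tracer; top concentration of the series differs between compounds.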 Conditions: CIB1-GST / FITC-alphaIIb peptide fluorescence polarization; series mostly up to 114 µM. An excerpt:
Assay Provider: Ulhas P. Naik, PhD Sidney Kimmel Medical College Thomas Jefferson University, Philadelphia, PA Primary function of platelets is to maintain hemostasis. At the site of vascular injury, platelets adhere to adhesive proteins such as collagen and von Willebrand factor. Adherent platelets are activated and generate soluble platelet agonists such as thrombin, ADP and thromboxane A2. Following exposure of circulating platelets to these agonists, results in platelet shape change, granule secretion and activation of platelet integrin alphaIIb-beta3. Ligand binding to activated integrin alphaIIb-beta3 triggers outside-in signaling, leading to platelet aggregation, stabilization of platelet plug, and clot retraction. Upon atherosclerotic plaque rupture also causes platelet plug formation, which underlies a number of cardiovascular diseases such as myocardial infraction and stroke. A number of anti-platelet drugs such as aspirin, clopidogrel, prasugrel, vorapaxar, and eptifibatide are currently available to prevent the thrombotic complications. However, these anti-platelet agents have several limitations including inherent variability in individual responses, developing resistance, and serious bleeding side effects. For these reasons they are not suitable for long-term protection. Based on the experiences with current anti-platelet drugs, it appears that the most useful therapeutic approach is to intersect the secondary responses such as integrin outside-in signaling or recruitment of platelets by TxA2 and secreted ADP. Compounds, which can largely preserve the primary hemostatic function of platelets but inhibit secondary response will be most desired therapeutic agents for treatment of cardiovascular disease. CIB1 is a calcium integrin binding protein, which specifically interact with the alphaIIb subunit of integrin alphaIIb-beta3. Binding of CIB1 to alphaIIb regulates the outside-in signaling in platelets, which is needed for thrombus stabilization and thrombus growth. […] Therefore, we propose that discovery of a small molecule that can prevent the association of CIB1 and alphaIIb-beta3 will be a potential anti-platelet agent that can block the thrombus formation without undue effect on hemostasis. Reference: [1] Naik MU, Nigam A, Manrai P, et al. CIB1 deficiency results in impaired thrombosis: the potential role of CIB1 in outside-in signaling through integrin alpha IIb beta 3. J Thromb Haemost.
PROTOCOL TABLES SEQUENCE No. (1, 2, 3, etc.); […] (e.g., Cells, Incubation, Reagent, etc.); VALUE and DESCRIPTION. 1; Reagent; 3 uL; Protein or buffer (4/3x) 2; Compound; 46 nL; Control inhibitor / compound library 3; Time; 15 min; Room temperature incubation 4; Reagent; 1 uL; Fluorescent labeled peptide (4x) 5; Time; 1000 rpm; Centrifuge 6; Time; 15 min; Room temperature incubation 7; Detection; Ex 480/ Em 540; ViewLux Fluorescence Read NOTES (numbers refer to sequence above) 1; Protein Mixture: C1B1-GST (final concentrations of 1 uM). […] 3; Room temperature incubation. 4; Fluorescent Labeled Peptide: FITC-aIIb (final concentration of 100 nM). Sequence of alphaIIb peptide: Acetyl-[…]-FITC (purity is 95.83%). 5; Centrifuge 1000 rpm (164 g) for 15 seconds. 6; Room temperature incubation. 7; ViewLux Fluorescent Polization Read: excitation = 480(20) / emission = 540(25) S and P; FITC Dichroic mirror.
For orientation: Quantitative high-throughput screening tests each substance at several concentrations.
Turning to `Fc1ccc(-n2cc(CCCCN3CCC4(CC3)OCc3ccccc34)c3ccccc32)cc1`, the Potency result was “inactive”.

Regarding `COc1ccc(CN2CCN(C(=O)CCNC(=O)c3ccc(C(C)(C)C)cc3)CC2)cc1`, the Potency result is “inactive”.

Turning to `Cc1cc(C)nc(SCC(=O)Nc2ncc(Cc3cccc4ccccc34)s2)n1`, the Potency entry is “inactive”.

As to `CCC(=C(c1ccc(OCCN2CCCC2)cc1)c1ccc(OCCN2CCCC2)cc1)c1ccccc1`, the Potency result was “inactive”.

As to `O=S(=O)(Nc1cc(Cl)c(Oc2cnc3ccccc3c2)c(Cl)c1)c1ccc(Cl)cc1Cl`, the Potency entry was “inactive”.

Consider `O[C@@](Cc1ncc(CC2(C(F)(F)F)CC2)[nH]1)(c1ccc(-n2cccn2)cc1)C(F)(F)F`, for which the Potency entry was “inactive”.

Take `Cc1cc2c(N3CCCC3)nc(N3CCCC3)nc2n1C`: the Potency entry is “inactive”.

Take `COc1cc(F)c(F)c(Nc2ccc(I)cc2F)c1NS(=O)(=O)C1(CC(O)CO)CC1` (stereo not given): the Potency result is “inactive”.

For `CC(=O)O[C@@H]1CC[C@@]2(C)[C@H](CC[C@@H]3[C@@H]2C[C@H](OC(C)=O)[C@]2(C)[C@@H](C(C)=O)CC[C@@H]32)C1`, the Potency result is “inactive”.

For the compound `CCCCCc1ccc(/C=C/C(=O)Nc2cc(Cl)ccc2C(=O)O)cc1`, the Potency result was “inactive”.

Turning to `COC(=O)/C=C/C=C/C(=O)OC1C=C2COC(=O)C2(O)C2(C)CCCC(C)(C)C12` (stereo not given), the Potency entry was “inactive”.

Take `O=C(NCCN1CCN(c2cccc3ccc(O)cc23)CC1)c1ccc(F)cc1`: the Potency result was “inactive”.

With `FC(F)(F)c1ccc(/C=C/c2nc(COc3ccc(CCCCn4ccnn4)cc3)co2)cc1`, the Potency result was “inactive”.

As for `O=C(c1ccc(F)cc1)N1CCCC(c2nc(-c3ccc(F)cc3)no2)C1` (stereo not given), the Potency entry was “inactive”.

For `Cc1nc(-c2cn3c(n2)-c2ccc(-c4cnn(C(C)(C)C(N)=O)c4)cc2OCC3)n(C(C)C)n1`, the Potency result is “inactive”.

Regarding `O=C(NO)c1cnc(N2CCN(S(=O)(=O)c3ccc4ccccc4c3)CC2)nc1`, the Potency entry was “inactive”.

`C=C1C(=O)OC2/C=C(\CO)CC/C=C(\C=O)C(O)C(OC(=O)C(C)CC)C12` (stereo not given): the Potency result was “inactive”.

As for `C/C1=C\CCC2=CC(OC2=O)C(C)(C)/C=C/C1=O` (stereo not given), the Potency entry was “inactive”.

Turning to `CCn1c(=O)n([C@H]2CCCN(c3nccc(-c4cc5ccccc5o4)n3)C2)c2ccccc21`, the Potency entry was “inactive”.

Take `Cc1ccc(OC[C@H](O)[C@H](C)NC(C)C)c2c1CCC2`: the Potency entry is “inactive”.

For the compound `O=c1[nH]c2cccc(N3CCN(Cc4ccc(-c5ccccc5)cc4)CC3)c2o1`, the Potency entry was “inactive”.

Regarding `CNc1cc2[nH]c(=O)n(-c3ccc(NC(=O)NS(=O)(=O)c4ccc(Cl)s4)cc3)c(=O)c2cc1F`, the Potency entry is “inactive”.

Turning to `C=C(C(=O)O)[C@@H]1CC=C(CCC(C)=O)[C@@H](C)CC1`, the Potency entry is “inactive”.

In the case of `C=C1C(=O)O[C@@H]2C[C@]3(C)[C@@H](CCC(C)O)[C@@H]3C[C@H]12` (stereo not given in full), the Potency entry was “inactive”.

Consider `CCC/C=C\C=C/CCc1cc(O)c([C@@H]2O[C@H](CO)[C@@H](O)[C@H](O)[C@H]2O)c(O)c1C(=O)OC`, for which the Potency result was “inactive”.

On to `C/C(=N\N=C(N)N)c1cc(NC(=O)CCCCCCCCC(=O)Nc2cc(/C(C)=N/N=C(N)N)cc(/C(C)=N/N=C(N)N)c2)cc(/C(C)=N/N=C(N)N)c1`, for which the Potency result was “inactive”.

Regarding `CC#C[C@@H](CC(=O)O)c1ccc(OCc2ccc(CN3CCC4(C=Cc5ccccc54)CC3)s2)cc1`, the Potency entry was “inactive”.

On to `O=C(Nc1ccccc1)c1ccc(Nc2nnc(-c3ccc(O)cc3)c3ccccc23)cc1`, for which the Potency result was “inactive”.

For the compound `Cn1ccc(NC(=O)c2cc(Oc3ccc(C(=O)N4CCC4)c(F)c3)c3c(c2)OC(C)(C)C3)n1`, the Potency result is “inactive”.

Turning to `C=C[C@](C)(O)CC[C@H]1C(C)=CC(=O)[C@H]2C(C)(C)CCC[C@]12C`, the Potency result was “inactive”.

`O=C(CN1C2=NCCN2c2ccccc21)c1ccc(-c2ccccc2)cc1`: the Potency result was “inactive”.

As for `CC(=O)O[C@@]12CO[C@@H]1C[C@H](O)[C@@]1(C)C(=O)[C@H](O)C3=C(C)[C@@H](OC(=O)[C@H](O)[C@@H](NC(=O)OC(C)(C)C)c4ccccc4)C[C@@](O)([C@@H](OC(=O)c4ccccc4)C12)C3(C)C` (stereo not given in full), the Potency entry was “inactive”.

Take `CCOc1cn(-c2ccc(F)cc2C)nc1C(=O)Nc1ccc(Oc2ccnc3cc(OC)c(OC)cc23)c(F)c1`: the Potency result was “inactive”.

As to `CS/C=C/C(=O)O[C@@H]1CCC2=CC(=O)C(=C(C)C)C[C@]2(C)[C@H]1C`, the Potency result is “inactive”.

Turning to `Cn1cc(-c2ccc(F)c(C(F)(F)F)c2)nc1C1CCN(c2ncnc3[nH]ncc23)CC1`, the Potency result is “inactive”.

For the compound `Nc1nccc(-c2c(-c3ccc(F)cc3)ncn2C2CCCCC2)n1`, the Potency entry was “inactive”.

Consider `O=C(NCCCN1CCOCC1)c1cnn2c(-c3ccccc3)cc(-c3ccccc3)nc12`, for which the Potency entry is “inactive”.

As to `N#Cc1cc(C2=Nc3ccc(Br)cc3NC(=O)C2)ccn1`, the Potency entry is “inactive”.

Take `COc1ccccc1OCCNCC(O)CCOc1cccc2[nH]c3ccccc3c12` (stereo not given): the Potency result is “inactive”.

Consider `CC(C)(O)C(=O)N1CCN(c2ccc(C(F)(F)F)c(C3=C(c4c[nH]c5ccccc45)C(=O)NC3=O)c2)CC1`, for which the Potency result was “inactive”.
